{"source": "PubChem BioAssay (EPA / NIEHS)", "note": "Where “and” joins values, the source holds several entries; their conditions need not be identical. Equal values may be shown once. A structure can be active in one record and inactive in another. Calls of active or inactive are those of the source. How the source made its calls: active means hit-call score of the fitted dose curve at least 0.9, where 1 is the maximum; inactive means score below 0.9."}
{"read-out": "Vascular endothelial growth factor receptor 2 (Homo sapiens) (UniProt P35968)", "assay": "BSK_4H_VEGFRII: BioMAP Diversity Plus: 4H Assay for Vascular endothelial growth factor receptor 2 (VEGFR2) Biomarker Activity (AID 2283031);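 on AC50: cell-surface VEGFR2 protein level quantified by ELISA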", "settings": "primary human endothelial cells (HUVEC); actives raise or lower the signal", "summary_of_the_method": "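Measured by ELISA after 24 h of compound treatment: VEGFR2 on primary human umbilical vein endothelial cells, fitted in both directions relative to DMSO. Parallel cultures received SRB staining (560 nm) for overt cytotoxicity.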"}
{"compound": "Nc1ccc(N)c(Cl)c1", "AC50": "10.2 µM (active)", "outcome": "inactive"}
{"compound": "S=C(NC1CCCCC1)NC1CCCCC1", "outcome": "inactive"}
{"compound": "CCOC(=O)c1ccccc1C(=C1C=C(Br)C(=O)C(Br)=C1)c1cc(Br)c(O)c(Br)c1", "outcome": "inactive"}
{"compound": "CC(C)C(=O)C(C)C", "outcome": "inactive"}
{"compound": "C=CC=CC=CCCCCC", "outcome": "inactive"}
{"compound": "C=C[Si](OC(C)=O)(OC(C)=O)OC(C)=O", "outcome": "inactive"}
{"compound": "CCO[Si](C)(OCC)OCC", "outcome": "inactive"}
{"compound": "CO[Si](OC)(OC)c1ccccc1", "outcome": "inactive"}
{"read-out": "Human Leukocyte Antigen - DR isotype (HLADR), HLA-DRA (gene 3122)", "assay": "BSK_BE3C_HLADR: BioMAP Diversity Plus: BE3C Assay for Human Leukocyte Antigen - DR isotype (HLADR) Biomarker Activity (AID 2283032)", "settings": "primary human bronchial epithelial cells; actives raise or lower the signal", "summary_of_the_method": "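ELISA read-out of HLA-DR on human lung bronchial epithelial primary cells, measured 24 h post-dosing. Both increases and decreases were scored relative to DMSO vehicle.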"}
{"compound": "Nc1ccc(N)c(Cl)c1", "outcome": "inactive"}
{"compound": "S=C(NC1CCCCC1)NC1CCCCC1", "outcome": "inactive"}
{"compound": "CCOC(=O)c1ccccc1C(=C1C=C(Br)C(=O)C(Br)=C1)c1cc(Br)c(O)c(Br)c1", "AC50": "4.71 µM (active) and 4.54 µM (active)"}
{"compound": "CC(C)C(=O)C(C)C", "outcome": "inactive"}
{"compound": "C=CC=CC=CCCCCC", "AC50": "5 µM (active)"}
{"compound": "C=C[Si](OC(C)=O)(OC(C)=O)OC(C)=O", "outcome": "inactive"}
{"compound": "CCO[Si](C)(OCC)OCC", "outcome": "inactive"}
{"compound": "CO[Si](OC)(OC)c1ccccc1", "outcome": "inactive"}
